Measurements taken from PubChem BioAssay (NCI).
About 83,000 compounds went through this panel and 20% of them were active in at least one assay; those are over-represented in the sample as a whole.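 Values shown are percent growth following 48 h exposure of cells in 96-well plates to a single concentration of compound; below 10 was considered active.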 Values without a mark were called inactive. The source made the active and inactive calls.

The compounds below were run on A498 renal (assay: NCI-60 one-dose screen, 48 h (100 = growth as untreated, 0 = no growth, -100 = all killed)). Details: 10 µM.
Protocol: Growth inhibition of the A498 human tumor cell line is measured as a screen for anti-cancer activity. Cells are grown in 96 well plates and exposed to the test compound for 48 hours. Compounds are tested at a single concentration, which is 10^-5 M for most compounds. The reported endpoint is percent growth (GI% or GIPRCNT), where numbers from 0 - 100% represent growth inhibition, and numbers from -100% - 0 represent cell death. For example, a value of 40 represents 60% growth inhibition. A value of 0 means no net growth occurred over the course of the experiment. A value of -40 indicates 40% of cells at the beginning of the experiment died by the end of the experiment. A value of -100 means all cells are dead at the end of the experiment.
NCI-60 Human Tumor Cell Lines Screen was performed using the standard one-dose NCI protocol, which is described in more detail at https://dtp.cancer.gov/discovery_development/nci-60/default.htm.
Compounds with GIPRCNT values below 10 were considered active. Activity score was based on GIPRCNT using the following formula: […]
Score is 0 for GIPRCNT values of 100 or above, 50 for GIPRCNT values of 0, and 100 for GIPRCNT values of -100.

SMILES | growth
CN(c1ccccc1)c1ncnc2c1ncn2C | 88.4%
O=c1cc(-c2ccccc2)oc2c1ccc1ccccc12 | 73%
OCC(O)C(O)C(O)C(O)/C=N/O (stereo not given) | 102%
CCCCCCCCCCC1CO1 (stereo not given) | 108%
Cn1cnc2nc(Cl)nc(Cl)c21 | 62.6%
CC1(C)OC(=O)C(c2ccsc2)C(=O)O1 | 113%
CCOC(=O)/C(=C/c1ccc(OC)cc1)N(CC)CC | 109%
CC(CC(=O)c1ccccc1)c1ccccc1 (stereo not given) | 88.8%
Cc1cc2ccccc2c(O)c1C#N | 107%
Oc1ccc2c(c1)OCC1(O)Cc3cc(O)c(O)cc3C21 (stereo not given) | 99.1%
CC(C)OC(C(=O)O)c1ccccc1 (stereo not given) | 107%
COc1ccccc1NC(=O)c1cc2cc(Br)ccc2cc1O | 18.2%
O=C1Cc2cc(O)ccc2O1 | 92.7%
CC1(C)Nc2cccc3c(N=Nc4ccc(N=Nc5ccccc5)c5ccccc45)ccc(c23)N1 | 103%
CC(=O)c1sc2c(c1OC(=O)c1ccc(Cl)cc1Cl)c(=O)n(-c1ccccc1)c(=S)n2-c1ccccc1 | -41.9% (active)
CC1NC(=O)NC1CCCCCC(=O)O (stereo not given) | 87.8%
Cc1cc(C)cc(NCCC#N)c1 | 111%
N/N=C(/Cc1ccccc1)NNC(N)=S | 87.5%
CC(=O)CC(=O)N(C)C | 102%
Nc1nc(OCc2ccccc2)c2[nH]cnc2n1 | 86.1%

SMILES | growth
Cc1cc(Cc2cc(C)c(N)cc2N)c(N)cc1N | 98.8%
CCOC(=O)CCCS(C)(=O)=O | 96.8%
Cc1c(O)cccc1O | 125%
COc1cc(C(=O)N/N=C/c2cccc([N+](=O)[O-])c2)cc(OC)c1OC | 26.3%
COc1cc2nn(-c3ccccc3N)nc2cc1OC | 82.3%
C/C(=C\c1ccc([N+](=O)[O-])cc1)C(=O)O | 81.7%
CCCCNC(=O)C(=O)NCCCC | 114%
CN(C)c1ccc(S(=O)(=O)O)cc1 | 94.9%
OCc1ccc(-c2ccc(-c3ccc(CO)s3)o2)s1 | -89.1% (active)
O=[N+]([O-])c1ccc(S(=O)(=O)NN=C2CCCCC2)cc1 | 123%
CC(=O)Cc1cc(-c2cc(CC(C)=O)[nH]n2)n[nH]1 | 99.3%
C#CCSc1nnnn1-c1ccc(Br)c(C)c1 | 124%
COc1cc2c3cc1Oc1c(OC)c(OC)cc4c1C(Cc1ccc(O)c(c1)Oc1ccc(cc1)CC3N(C)CC2)N(C)CC4 (stereo not given) | 21.4%
CCOC(=O)Nc1cc2c(c(N)n1)N=C(c1ccccc1)CO2 | 52%
CC1Cc2ccccc2O1 (stereo not given) | 115%
CCCC(=O)Nc1ccc2c(c1)CN1C(=O)c3ccccc3C1=N2 | 88.5%
CC(=O)OCC(=O)[C@@]1(O)CC[C@H]2[C@@H]3CC[C@@H]4C[C@H](O)CC[C@]4(C)[C@H]3C(=O)C[C@@]21C | 91.8%
c1ncc2[nH]cnc2n1 | 79.1%
N#CSc1cc(S(N)(=O)=O)ccc1N | 118%
CC1(C)N=C(N)N=C(N)N1c1ccc(Cl)cc1 | 120%
